Assay results published in PubChem BioAssay.
Activity calls are given as the source filed them.

Key:
[1] = binders of probe aFSTL3 on microarray, primary screen, stem cell growth factor project, biochemical, small-molecule microarray, fluorescence 635/667 (AID 1064); conditions: higher = more signal;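 also: measures binding of the biotinylated anti-FSTL3 antibody to printed compounds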
[2] = binders from COS7 lysate, DM2A8 probe, primary screen, torsin A project, cell lysate, small-molecule microarray, fluorescence 635/667 (AID 1065); conditions: higher = more signal, COS7 lysate expressing mutant human TOR1A
[3] = binders of probe aFGF2 on microarray, primary screen, stem cell growth factor project, biochemical, small-molecule microarray, fluorescence 635/667 (AID 1067); conditions: higher = more signal;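 also: measures binding of biotinylated aFGF2 protein to printed compounds on slides; z-score merges feature fluorescence and signal-to-noise across triplicate slides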
[4] = binders of probe aFGF10 on microarray, primary screen, stem cell growth factor project, biochemical, small-molecule microarray, fluorescence 635/667 (AID 1071); conditions: higher = more signal;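 also: score merges 667 nm spot intensity and signal to noise from triplicate slides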
[5] = biological target: Neurogenic locus notch homolog protein 2 (Homo sapiens) (UniProt Q04721); test: Notch2 binders on small-molecule microarrays, primary screen, biochemical, small-molecule microarray, 635 nm fluorescence, stem cell growth factors (AID 1073); conditions: Notch2 binding, higher = more signal
[6] = biological target: Pro-neuregulin-1, membrane-bound isoform (Homo sapiens) (UniProt Q02297); test: NRG1 binders on small-molecule microarrays, primary screen, psychiatric disease protein project, biochemical, small-molecule microarray, fluorescence 635/667 (AID 1075); conditions: NRG1 binding, 635 nm fluorescence, higher = more signal;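 also: score combines 667 nm spot fluorescence with signal to noise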
[7] = tested on: Neuregulin-1 EGF-like domain; test: binders of neuregulin-1 EGF-like domain, primary screen, biochemical, small-molecule microarray, 635 nm fluorescence (AID 1081); conditions: small-molecule microarray binding, higher = more signal;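 also: binding of the protein to compounds printed on small-molecule microarray slides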
[8] = FRG1 promoter luciferase signal modulators, primary screen, FRG1 inhibition for FSHD, cell-based, C2C12 myotubes, firefly/Renilla luciferase, luminescence (AID 1084); conditions: higher = more signal, called active from +8 up or from −8 down
[9] = binders of probe aFST on microarray, primary screen, stem cell growth factor project, biochemical, small-molecule microarray, fluorescence 635/667 (AID 1086); conditions: higher = more signal;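 also: score merges 667 nm fluorescence with signal-to-noise of each printed compound spot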
[10] = binders of probe aHhip on microarray, primary screen, stem cell growth factor project, biochemical, small-molecule microarray, fluorescence 635/667 (AID 1087); conditions: higher = more signal;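 also: score merges spot fluorescence at 667nm with spot signal to noise ratio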

Neurogenic locus notch homolog protein 2 (Homo sapiens), sequence (Q04721 whole entry, looked up, canonical isoform): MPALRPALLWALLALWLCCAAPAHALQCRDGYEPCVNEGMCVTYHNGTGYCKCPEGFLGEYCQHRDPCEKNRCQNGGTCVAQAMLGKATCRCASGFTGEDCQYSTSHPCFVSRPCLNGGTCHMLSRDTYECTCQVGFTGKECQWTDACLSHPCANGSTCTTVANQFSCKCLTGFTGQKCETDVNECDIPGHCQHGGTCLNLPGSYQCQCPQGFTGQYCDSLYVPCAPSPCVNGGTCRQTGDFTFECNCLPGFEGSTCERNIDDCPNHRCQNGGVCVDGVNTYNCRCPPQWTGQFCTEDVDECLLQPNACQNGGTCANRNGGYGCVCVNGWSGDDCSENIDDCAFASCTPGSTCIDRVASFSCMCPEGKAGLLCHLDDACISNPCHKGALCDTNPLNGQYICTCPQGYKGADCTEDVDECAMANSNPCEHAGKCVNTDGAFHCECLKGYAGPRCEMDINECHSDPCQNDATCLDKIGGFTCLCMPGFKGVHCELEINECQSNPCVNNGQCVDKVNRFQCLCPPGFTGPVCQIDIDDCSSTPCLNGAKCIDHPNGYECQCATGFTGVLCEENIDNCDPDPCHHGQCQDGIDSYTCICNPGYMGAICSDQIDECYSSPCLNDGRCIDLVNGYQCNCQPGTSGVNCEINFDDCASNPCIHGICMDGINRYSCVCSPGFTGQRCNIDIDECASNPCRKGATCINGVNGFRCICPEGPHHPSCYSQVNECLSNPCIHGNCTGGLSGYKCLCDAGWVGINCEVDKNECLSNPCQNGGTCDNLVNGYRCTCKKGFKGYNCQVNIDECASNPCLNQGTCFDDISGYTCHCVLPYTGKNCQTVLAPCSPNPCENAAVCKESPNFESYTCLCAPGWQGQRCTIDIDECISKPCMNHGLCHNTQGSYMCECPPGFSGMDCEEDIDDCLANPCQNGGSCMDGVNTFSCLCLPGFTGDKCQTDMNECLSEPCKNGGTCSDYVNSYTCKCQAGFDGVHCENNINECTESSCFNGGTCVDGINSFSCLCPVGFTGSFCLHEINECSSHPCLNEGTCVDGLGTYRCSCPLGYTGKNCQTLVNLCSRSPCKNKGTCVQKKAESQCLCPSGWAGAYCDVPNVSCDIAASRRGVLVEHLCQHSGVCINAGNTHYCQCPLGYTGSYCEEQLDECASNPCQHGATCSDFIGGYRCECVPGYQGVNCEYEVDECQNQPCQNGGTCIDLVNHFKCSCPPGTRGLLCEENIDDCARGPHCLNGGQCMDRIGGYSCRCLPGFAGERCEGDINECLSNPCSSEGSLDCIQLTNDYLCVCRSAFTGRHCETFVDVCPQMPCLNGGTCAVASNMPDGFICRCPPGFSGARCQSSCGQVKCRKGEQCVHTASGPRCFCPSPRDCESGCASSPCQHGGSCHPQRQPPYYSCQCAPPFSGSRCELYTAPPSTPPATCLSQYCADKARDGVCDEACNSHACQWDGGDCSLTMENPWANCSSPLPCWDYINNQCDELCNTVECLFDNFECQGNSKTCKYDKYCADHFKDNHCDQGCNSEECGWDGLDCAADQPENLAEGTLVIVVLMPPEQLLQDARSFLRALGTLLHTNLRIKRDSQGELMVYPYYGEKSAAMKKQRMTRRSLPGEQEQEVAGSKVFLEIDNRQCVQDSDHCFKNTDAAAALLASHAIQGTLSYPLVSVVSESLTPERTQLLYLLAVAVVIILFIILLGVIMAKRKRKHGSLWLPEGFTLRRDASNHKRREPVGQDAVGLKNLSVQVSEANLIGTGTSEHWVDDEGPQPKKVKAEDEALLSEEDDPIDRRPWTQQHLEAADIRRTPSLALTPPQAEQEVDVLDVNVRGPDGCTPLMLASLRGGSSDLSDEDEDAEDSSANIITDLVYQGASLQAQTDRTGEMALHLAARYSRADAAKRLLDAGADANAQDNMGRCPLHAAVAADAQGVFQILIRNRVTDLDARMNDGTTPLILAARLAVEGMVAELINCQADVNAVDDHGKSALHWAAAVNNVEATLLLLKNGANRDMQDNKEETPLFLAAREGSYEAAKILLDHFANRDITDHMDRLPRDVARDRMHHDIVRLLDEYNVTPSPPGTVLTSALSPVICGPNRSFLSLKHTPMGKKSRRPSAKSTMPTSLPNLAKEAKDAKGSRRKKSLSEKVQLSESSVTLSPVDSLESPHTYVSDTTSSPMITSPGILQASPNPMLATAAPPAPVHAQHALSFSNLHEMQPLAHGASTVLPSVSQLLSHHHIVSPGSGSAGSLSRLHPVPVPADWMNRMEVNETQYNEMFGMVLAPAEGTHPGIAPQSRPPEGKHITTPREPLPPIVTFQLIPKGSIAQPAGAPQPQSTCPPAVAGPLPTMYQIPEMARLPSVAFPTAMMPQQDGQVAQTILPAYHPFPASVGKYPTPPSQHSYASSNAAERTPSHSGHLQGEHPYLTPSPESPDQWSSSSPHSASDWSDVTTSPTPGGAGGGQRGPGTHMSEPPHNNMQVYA
Pro-neuregulin-1, membrane-bound isoform (Homo sapiens), sequence (Q02297 whole entry, looked up, the tested form may be a part, canonical isoform): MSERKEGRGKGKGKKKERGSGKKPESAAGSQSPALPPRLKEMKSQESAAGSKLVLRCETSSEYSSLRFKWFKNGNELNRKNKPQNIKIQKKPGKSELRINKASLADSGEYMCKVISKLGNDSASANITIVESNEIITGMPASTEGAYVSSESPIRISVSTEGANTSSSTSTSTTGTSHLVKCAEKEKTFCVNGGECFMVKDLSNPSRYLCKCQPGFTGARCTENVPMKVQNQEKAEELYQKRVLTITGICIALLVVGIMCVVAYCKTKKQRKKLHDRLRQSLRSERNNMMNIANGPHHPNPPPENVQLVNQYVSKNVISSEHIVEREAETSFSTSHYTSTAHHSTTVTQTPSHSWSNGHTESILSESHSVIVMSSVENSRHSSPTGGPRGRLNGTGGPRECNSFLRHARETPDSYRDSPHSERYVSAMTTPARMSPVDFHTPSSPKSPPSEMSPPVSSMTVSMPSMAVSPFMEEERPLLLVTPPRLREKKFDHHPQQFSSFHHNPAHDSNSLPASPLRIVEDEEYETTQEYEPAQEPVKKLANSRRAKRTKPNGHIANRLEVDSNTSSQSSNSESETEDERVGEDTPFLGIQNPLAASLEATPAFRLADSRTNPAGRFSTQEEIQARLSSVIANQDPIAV

Row | SMILES | composite z-score [1] | composite z-score [2] | composite z-score [3] | composite z-score [4] | composite z-score [5] | composite z-score [6] | composite z-score [7] | z-score [8] | composite z-score [9] | composite z-score [10]
1 | COC(=O)C(CC#Cc1ccc2c(c1)[C@]1(C(=O)N2)[C@H](c2ccc(OCCO)cc2)N2[C@H](c3ccccc3)[C@H](c3ccccc3)OC(=O)[C@H]2[C@@H]1C(=O)NC[C@H](O)c1ccccc1)C(=O)OC | 0.194 | 0.855 | -0.0011 | 1.12 | 0.694 | 1.29 | 1.26 | 1.03 (inactive) | -0.0592 | 0.0274
2 | CCCCCCCCCCC(O)C1C=CC2C(=O)N(Cc3ccccc3)C(=O)C2N1n1cnnc1 (stereo not given) | 0.794 | 0.0622 | 0.279 | 0.137 | 0.53 | 0.919 | 0.843 | 1.91 (inactive) | 1.08 | 0.582
3 | O=C1C[C@@](C(=O)NC2CC2)(c2ccc([N+](=O)[O-])cc2)[C@@H](c2ccc(CO)cc2)N1CC12CC3CC(CC(C3)C1)C2 | -0.0569 | -0.121 | -0.0111 | 0.214 | 1.4 | 0.707 | 0.745 | -0.962 (inactive) | 0.424 | -0.136
4 | C=CCC(OC(C)=O)[C@@H]1[C@@H](N(Cc2ccc(-c3cccc(C(F)(F)F)c3)o2)C(=O)c2ccc(C)cc2)c2cc(OCCCO)ccc2N1C(=O)c1ccc(-c2ccccc2)cc1 (stereo not given in full) | -0.322 | -0.179 | -0.129 | 0.265 | 0.0105 | -0.416 | -0.515 | 0.887 (inactive) | 0.137 | -0.214
5 | COc1cc(C(O)C2C=CC3C(=O)N(c4ccccc4)C(=O)C3N2Nc2ccc(C#N)cc2)cc(OC)c1OC (stereo not given) | 0.606 | 0.226 | 0.179 | 1.14 | 1.67 | 2.18 | 1.41 | 0.209 (inactive) | 1.77 | 0.295
6 | O=C1C2C=CC(C(O)c3ccc(-c4ccccc4)s3)N(n3cnnc3)C2C(=O)N1Cc1ccccc1 (stereo not given) | 0.0626 | -0.0982 | -0.083 | -0.0152 | 0.207 | 0.802 | 1.04 | 0.545 (inactive) | 0.415 | -0.0645
7 | O=C(O)[C@H]1C[C@H]2C(=O)NCC(=O)N2[C@H]1c1ccc(O)cc1 | 0.136 | 0.202 | -0.0996 | -0.224 | -0.424 | -0.235 | 1.4 | 3.81 (inactive) | 0.025 | -0.226
8 | COC(=O)C[C@H]1O[C@]2(C(=O)N(Cc3ccccc3)c3ccc(NC(C)=O)cc32)[C@@H](C)[C@@H]1[Si](C)(C)c1ccc(OC)cc1 | -0.383 | -0.148 | -0.0543 | 0.489 | 1.12 | 0.264 | 0.882 | -1.98 (inactive) | 0.113 | -0.273
9 | O=C/C=C/c1ccc(Cl)cc1 | -0.0244 | -0.385 | 0.0086 | 0.439 | -0.885 | -0.476 | 0.651 | -0.678 (inactive) | -0.493 | -0.282
10 | COCCOC(=O)N1C(=O)[C@@]2(c3cc(C#CCNC(N)=O)ccc31)[C@H](c1ccc(O)cc1)N1[C@H](c3ccccc3)[C@H](c3ccccc3)OC(=O)[C@H]1[C@@H]2C(=O)NC[C@H](O)c1ccccc1 | 0.134 | 1.16 | 0.109 | 0.846 | 1.01 | 0.743 | 0.866 | -0.463 (inactive) | 1.55 | 0.127
11 | C=CCNC(=O)[C@@H]1[C@H]2C(=O)O[C@H](c3ccccc3)[C@H](c3ccccc3)N2[C@H](c2ccccc2OCCO)[C@@]12C(=O)Nc1ccc(C#CC3=CCCCC3)cc12 | -0.098 | 0.571 | 0.0368 | 0.865 | 1.25 | 0.948 | 1.12 | 0.0472 (inactive) | 0.639 | 0.134
12 | CCN(CC)c1ccc(N2CC=CC34O[C@@H]5C=CCCOC(=O)C5[C@H]3C(=O)N(CCCCCO)[C@@H]4C2=O)cc1 (stereo not given in full) | 0.373 | 2.13 | -0.116 | -0.851 | -0.788 | 1.78 | 1.01 | -0.736 (inactive) | 0.37 | -0.226
13 | COCCOC(=O)N1C(=O)[C@@]2(c3cc(C#CCC(C(=O)OC)C(=O)OC)ccc31)[C@H](c1ccccc1OCCO)N1[C@H](c3ccccc3)[C@H](c3ccccc3)OC(=O)[C@H]1[C@@H]2C(=O)N1CCc2cc(OC)c(OC)cc2C1 | -0.257 | 0.007 | -0.126 | 0.319 | 1.46 | 1.09 | 1.27 | -0.285 (inactive) | 0.638 | -0.0655
14 | COC(=O)[C@@]1(Cc2ccc(OC)cc2)[C@H]2c3cc(C(=O)N4CCCC4)n(CCc4c[nH]c5cc(F)ccc45)c3C[C@H]2CN1C(=O)c1ccccc1 | 0.785 | 0.209 | 0.0181 | 0.71 | 1.76 | 2.12 | 1.18 | -0.87 (inactive) | 2.35 | 0.28
